The values that follow come from ChEMBL document CHEMBL3988442, “University of Dundee, Small-Polar-MMV Screening Library” (2021).

Holding throughout (design): scale not given: direction of the effect not stated beside the values
Assay [1] deals with Protein translocase subunit SecA (Escherichia coli (strain K12)) (UniProt P10408). Kind of assay: Assay to Identify E. coli SecA ATPase Inhibitors. Format: functional. Particulars: 30 µM.
Assay [2] addresses T1, Ubiquitin-activating enzyme e1, putative (Leishmania donovani (strain BPK282A1)) (UniProt E9BSI1).
T1 sequence (whole entry): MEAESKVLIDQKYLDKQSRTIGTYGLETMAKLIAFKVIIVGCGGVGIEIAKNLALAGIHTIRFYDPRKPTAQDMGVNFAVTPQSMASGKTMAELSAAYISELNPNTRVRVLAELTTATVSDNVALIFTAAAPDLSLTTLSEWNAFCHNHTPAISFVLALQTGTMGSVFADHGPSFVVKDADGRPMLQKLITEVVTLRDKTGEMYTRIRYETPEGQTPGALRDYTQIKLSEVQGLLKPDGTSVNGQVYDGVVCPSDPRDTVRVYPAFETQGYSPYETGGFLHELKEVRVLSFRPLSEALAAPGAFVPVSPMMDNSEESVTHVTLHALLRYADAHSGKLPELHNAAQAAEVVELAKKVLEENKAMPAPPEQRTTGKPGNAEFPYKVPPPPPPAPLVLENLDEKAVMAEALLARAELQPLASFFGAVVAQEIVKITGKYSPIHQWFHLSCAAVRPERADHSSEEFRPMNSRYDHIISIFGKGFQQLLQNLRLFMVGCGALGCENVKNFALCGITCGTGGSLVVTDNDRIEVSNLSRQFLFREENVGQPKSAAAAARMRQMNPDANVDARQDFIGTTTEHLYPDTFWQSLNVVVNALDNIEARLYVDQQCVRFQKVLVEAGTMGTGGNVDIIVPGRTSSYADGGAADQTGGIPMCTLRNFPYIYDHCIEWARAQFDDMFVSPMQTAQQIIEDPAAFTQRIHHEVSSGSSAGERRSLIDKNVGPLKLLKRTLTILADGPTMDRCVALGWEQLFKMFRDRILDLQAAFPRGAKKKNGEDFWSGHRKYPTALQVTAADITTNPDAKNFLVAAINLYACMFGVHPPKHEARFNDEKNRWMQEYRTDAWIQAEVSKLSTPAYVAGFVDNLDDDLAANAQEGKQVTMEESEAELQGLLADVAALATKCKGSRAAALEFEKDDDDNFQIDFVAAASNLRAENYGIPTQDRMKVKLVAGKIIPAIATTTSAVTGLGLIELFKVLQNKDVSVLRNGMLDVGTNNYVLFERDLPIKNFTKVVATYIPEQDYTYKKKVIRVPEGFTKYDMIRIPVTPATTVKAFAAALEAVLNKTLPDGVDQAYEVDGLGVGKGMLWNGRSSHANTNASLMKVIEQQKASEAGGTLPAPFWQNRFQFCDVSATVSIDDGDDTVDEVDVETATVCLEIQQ
Kind of assay: Leishmania donovani Ubiquitin Activating Enzyme (LdE1). Particulars: 30 µM. The assay is classed as functional.

Assay [3] concerns the target AMP-activated protein kinase, AMPK (Homo sapiens) (UniProt P54646+O43741+P54619+Q9UGJ0+Q9Y478+Q13131+Q9UGI9). Briefly: AMP-dependent Kinase enzyme assay. An in vitro enzyme assay that detects ADP turnover that is directly proportional to AMPK activity. This uses naive AMPK that is activated during the assay with MK-8722. Format: functional. The note with it: 30 µM.
For assay [4], the target named is Sialic acid-binding Ig-like lectin 9 (Homo sapiens) (UniProt Q9Y336). Kind of assay: Hs-Siglec9 ALPHAscreen SOP 20170721. The note with it: 10 µM. In general terms: Alpha assays give light when donor and acceptor beads are brought close together.
Assay [5] deals with Trypanosoma cruzi. Briefly: Trypanosoma cruzi phosphomannomutase and mannose-1-phosphate guanylyltransferase assay. The assay is classed as functional. The note with it: 10 µM.
Assay [6] concerns the target T2, Arginase-2, mitochondrial (Homo sapiens) (UniProt P78540).
T2 sequence (whole entry): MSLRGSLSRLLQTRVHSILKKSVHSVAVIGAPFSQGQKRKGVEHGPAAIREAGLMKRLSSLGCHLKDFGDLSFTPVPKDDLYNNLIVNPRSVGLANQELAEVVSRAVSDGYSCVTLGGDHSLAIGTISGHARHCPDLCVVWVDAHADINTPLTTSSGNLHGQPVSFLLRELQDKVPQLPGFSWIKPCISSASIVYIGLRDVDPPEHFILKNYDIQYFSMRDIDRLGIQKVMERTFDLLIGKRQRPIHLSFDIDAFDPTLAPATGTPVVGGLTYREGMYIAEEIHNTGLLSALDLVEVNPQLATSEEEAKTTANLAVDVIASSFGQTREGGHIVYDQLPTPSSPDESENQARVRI
Kind of assay: in vitro enzyme assay to detect the production of urea directly proportional to the activity of Arginase II. Also: in the data most compounds retested in dose-response had high values. The note with it: 33.3 µM. The assay is classed as functional.

Assay [7] has as its target T3, Proteasome subunit beta (Trypanosoma cruzi) (UniProt O96673).
T3 sequence (whole entry): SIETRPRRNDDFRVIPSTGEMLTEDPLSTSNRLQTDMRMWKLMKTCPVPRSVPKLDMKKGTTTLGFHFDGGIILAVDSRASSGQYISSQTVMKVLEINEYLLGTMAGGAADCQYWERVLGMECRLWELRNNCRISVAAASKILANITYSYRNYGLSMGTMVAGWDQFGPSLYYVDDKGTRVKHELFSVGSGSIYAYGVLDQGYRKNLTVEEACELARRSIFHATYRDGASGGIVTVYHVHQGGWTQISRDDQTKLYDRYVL
Briefly: Trypanosoma cruzi proteasome chymotrypsin-like activity (TcProtChymo) assay. Also: in the data most compounds retested in dose-response had high values. The assay is classed as functional. Particulars: 9.37 µM.

Assay [8] is filed under the species Homo sapiens. Briefly: To identify inhibition of the IFN signalling (Jak-Stat) pathway via expression of an eGFP reporter gene under the control of an IFN-stimulated response element (ISRE) containing MxA promoter. The assay is classed as functional. Particulars: 30 µM. Background: Reporter assays use an easily measured gene product as a stand-in for the process of interest.

In assay [9] the target is T4, Tyrosyl-tRNA synthetase, putative (Trypanosoma cruzi (strain CL Brener)) (UniProt Q4DSP6).
T4 sequence (whole entry): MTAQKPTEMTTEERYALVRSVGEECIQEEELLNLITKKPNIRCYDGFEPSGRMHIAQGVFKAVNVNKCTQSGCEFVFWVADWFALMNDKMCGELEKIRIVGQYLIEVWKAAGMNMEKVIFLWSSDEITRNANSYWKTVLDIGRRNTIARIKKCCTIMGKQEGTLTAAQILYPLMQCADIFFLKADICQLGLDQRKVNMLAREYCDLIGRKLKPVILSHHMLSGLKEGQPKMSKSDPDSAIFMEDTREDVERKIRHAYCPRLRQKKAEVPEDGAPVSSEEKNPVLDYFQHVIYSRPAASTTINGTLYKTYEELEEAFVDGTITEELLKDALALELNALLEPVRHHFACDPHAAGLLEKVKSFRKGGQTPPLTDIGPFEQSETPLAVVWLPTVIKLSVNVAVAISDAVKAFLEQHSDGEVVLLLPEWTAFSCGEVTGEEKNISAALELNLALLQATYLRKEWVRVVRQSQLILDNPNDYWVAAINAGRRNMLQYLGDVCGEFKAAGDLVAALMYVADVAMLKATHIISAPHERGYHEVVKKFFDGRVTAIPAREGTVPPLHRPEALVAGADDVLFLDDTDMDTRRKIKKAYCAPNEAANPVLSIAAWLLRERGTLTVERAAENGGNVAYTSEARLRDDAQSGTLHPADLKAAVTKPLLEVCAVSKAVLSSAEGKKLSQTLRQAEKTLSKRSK
Kind of assay: Trypanosoma cruzi tyrosyl tRNA synthetase (TcYRS) _High Tyrosine SOP. Also: in the data most compounds retested in dose-response had high values. Format: functional. Particulars: 30 µM.

Assay [10] concerns the target T4, Tyrosyl-tRNA synthetase, putative (Trypanosoma cruzi (strain CL Brener)). Briefly: Trypanosoma cruzi tyrosyl tRNA synthetase (TcYRS) SOP. Format: functional. Particulars: 30 µM.
Assay [11] has as its target Chromo domain-containing protein 1 (Saccharomyces cerevisiae (strain ATCC 204508 / S288c) (Baker's yeast)) (UniProt P32657). Briefly: ScCHD-1 Enzyme Inhibition Assay. Also: in the data most compounds retested in dose-response had high values. Format: functional. Particulars: 30 µM.

The structures appear in SMILES notation. For some of these results: Entries with a potency or affinity are not part of this list.

Chain of Sialic acid-binding Ig-like lectin 9 (Homo sapiens) (Q9Y336 whole entry): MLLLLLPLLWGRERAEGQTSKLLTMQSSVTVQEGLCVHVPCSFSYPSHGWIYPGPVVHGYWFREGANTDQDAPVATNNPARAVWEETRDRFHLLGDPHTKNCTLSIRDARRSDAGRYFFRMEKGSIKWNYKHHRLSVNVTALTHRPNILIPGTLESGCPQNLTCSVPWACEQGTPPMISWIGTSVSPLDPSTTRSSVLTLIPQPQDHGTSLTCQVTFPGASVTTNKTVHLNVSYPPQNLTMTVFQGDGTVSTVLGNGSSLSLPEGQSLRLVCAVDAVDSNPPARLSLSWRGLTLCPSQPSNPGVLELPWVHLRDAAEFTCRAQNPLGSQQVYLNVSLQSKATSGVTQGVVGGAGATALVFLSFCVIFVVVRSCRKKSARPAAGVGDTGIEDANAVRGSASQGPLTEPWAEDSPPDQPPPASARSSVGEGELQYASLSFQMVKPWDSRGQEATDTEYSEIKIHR
Chain of Chromo domain-containing protein 1 (Saccharomyces cerevisiae (strain ATCC 204508 / S288c) (Baker's yeast)) (P32657 whole entry, the tested form may be a part): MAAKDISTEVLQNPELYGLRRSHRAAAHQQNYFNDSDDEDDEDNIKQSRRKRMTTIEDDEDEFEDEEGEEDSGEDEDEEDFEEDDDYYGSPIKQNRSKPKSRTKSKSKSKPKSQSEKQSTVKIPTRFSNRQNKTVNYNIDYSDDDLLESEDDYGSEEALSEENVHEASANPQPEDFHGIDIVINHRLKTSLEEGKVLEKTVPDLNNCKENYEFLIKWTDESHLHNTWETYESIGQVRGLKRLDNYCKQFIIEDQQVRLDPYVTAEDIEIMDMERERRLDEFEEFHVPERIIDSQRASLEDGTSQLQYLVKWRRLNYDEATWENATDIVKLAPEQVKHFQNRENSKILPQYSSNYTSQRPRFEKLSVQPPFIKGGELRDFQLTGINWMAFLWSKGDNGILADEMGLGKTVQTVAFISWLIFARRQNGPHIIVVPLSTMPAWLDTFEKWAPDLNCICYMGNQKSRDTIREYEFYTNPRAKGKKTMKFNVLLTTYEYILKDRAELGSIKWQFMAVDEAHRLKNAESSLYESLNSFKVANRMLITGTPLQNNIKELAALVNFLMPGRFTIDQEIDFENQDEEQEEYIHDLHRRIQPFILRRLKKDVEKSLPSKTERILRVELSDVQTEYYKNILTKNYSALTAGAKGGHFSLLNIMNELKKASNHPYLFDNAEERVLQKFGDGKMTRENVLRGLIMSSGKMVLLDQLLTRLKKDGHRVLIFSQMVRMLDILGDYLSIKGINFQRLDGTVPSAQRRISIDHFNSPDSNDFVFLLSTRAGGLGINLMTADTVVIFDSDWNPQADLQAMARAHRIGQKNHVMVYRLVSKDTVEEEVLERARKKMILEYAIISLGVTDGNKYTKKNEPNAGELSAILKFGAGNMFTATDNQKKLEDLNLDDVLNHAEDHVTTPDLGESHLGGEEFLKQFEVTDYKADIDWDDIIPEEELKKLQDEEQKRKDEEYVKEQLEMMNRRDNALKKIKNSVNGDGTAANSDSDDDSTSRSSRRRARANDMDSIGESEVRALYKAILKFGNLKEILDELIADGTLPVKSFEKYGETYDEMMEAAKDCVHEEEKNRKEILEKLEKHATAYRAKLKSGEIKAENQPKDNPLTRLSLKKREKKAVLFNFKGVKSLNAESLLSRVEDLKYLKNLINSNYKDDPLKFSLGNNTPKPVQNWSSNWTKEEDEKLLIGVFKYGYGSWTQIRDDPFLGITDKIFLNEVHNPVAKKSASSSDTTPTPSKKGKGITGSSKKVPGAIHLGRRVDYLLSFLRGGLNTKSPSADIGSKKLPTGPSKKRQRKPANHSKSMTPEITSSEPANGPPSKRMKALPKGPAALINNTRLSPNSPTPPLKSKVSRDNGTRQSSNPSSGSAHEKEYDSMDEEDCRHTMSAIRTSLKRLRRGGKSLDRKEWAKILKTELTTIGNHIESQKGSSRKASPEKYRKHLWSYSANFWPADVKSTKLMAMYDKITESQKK
Chain of Protein translocase subunit SecA (Escherichia coli (strain K12)) (P10408 whole entry): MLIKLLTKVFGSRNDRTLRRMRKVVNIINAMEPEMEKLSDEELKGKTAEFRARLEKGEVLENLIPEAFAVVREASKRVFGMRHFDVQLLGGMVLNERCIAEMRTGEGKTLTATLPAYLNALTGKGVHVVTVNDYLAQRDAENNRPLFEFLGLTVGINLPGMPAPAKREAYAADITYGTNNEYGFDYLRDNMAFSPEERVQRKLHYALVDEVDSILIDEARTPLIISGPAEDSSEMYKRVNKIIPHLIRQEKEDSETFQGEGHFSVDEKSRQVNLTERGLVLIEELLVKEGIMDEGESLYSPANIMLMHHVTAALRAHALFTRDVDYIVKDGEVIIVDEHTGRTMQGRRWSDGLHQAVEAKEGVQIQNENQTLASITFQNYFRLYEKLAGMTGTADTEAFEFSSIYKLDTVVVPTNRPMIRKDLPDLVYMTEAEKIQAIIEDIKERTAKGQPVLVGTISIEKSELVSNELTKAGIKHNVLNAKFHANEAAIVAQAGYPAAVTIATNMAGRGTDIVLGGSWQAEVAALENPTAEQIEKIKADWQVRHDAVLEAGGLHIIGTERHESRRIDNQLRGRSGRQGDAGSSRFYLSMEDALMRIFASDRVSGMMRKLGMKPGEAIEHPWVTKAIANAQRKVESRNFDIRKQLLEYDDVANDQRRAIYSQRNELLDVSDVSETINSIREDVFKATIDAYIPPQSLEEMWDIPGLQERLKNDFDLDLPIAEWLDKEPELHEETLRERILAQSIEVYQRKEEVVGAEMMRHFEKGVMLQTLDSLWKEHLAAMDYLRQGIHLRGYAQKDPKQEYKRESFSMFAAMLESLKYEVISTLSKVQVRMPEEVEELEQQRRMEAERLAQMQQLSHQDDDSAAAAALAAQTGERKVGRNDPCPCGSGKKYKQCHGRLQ

On to `COCCO[C@H]1CCN(C(=O)C2CCOCC2)[C@H]1Cc1ccncc1`, for which the Percent Effect in assay [1] was -1.4%; in assay [2] it was 16%; in assay [3], -6.31%; in assay [4] it was -6.51%; in assay [5] it was -3.94%; in assay [6], -1.17%. Moreover, the Percent Effect in [7] is 9.6%; in [8] it was 16.1%; in assay [9], 2.13%; in assay [10], 6.41%; in [11] it was -2.62%.
Regarding `COCCCC1CCCN(C(=O)CCc2cc(O)no2)C1` (stereo unspecified), the Percent Effect in assay [1] was 0.503%; in assay [2] it was 4.17%; in [3], -6.36%; in assay [4] it was 2.98%; in assay [5], 1.46%; in [6] it was 13.2%. Moreover, the Percent Effect is 18.2% in assay [7]; 12.3% in assay [8]; 8.42% in [9]; 15.4% in assay [10]; -2.19% in assay [11].
In the case of `CN1CCc2onc(CNc3ncccn3)c2C1`, the Percent Effect in assay [1] is -7.63%; in [2] it was 2.67%; in [3] it was 0.141%; in assay [4], -6.27%; in assay [5], -7.53%; in [6], -53.9%. Besides, the Percent Effect in assay [7] was 3.25%; in assay [8], 3.62%; in assay [9], 0%; in assay [10], 5%; in assay [11], -6.01%.
As to `COc1ccc(C)cc1CN1CCCC1Cn1nc(C)nc1C` (stereo unspecified), the Percent Effect is -5.51% in assay [1]; -3.8% in [2]; -7.49% in [3]; 4.01% in assay [4]; 2.97% in [5]; -0.645% in assay [6]. The Percent Effect was 16.6% in [7]; 46.5% in assay [8]; 8.33% in assay [9]; 12.7% in [10]; -26.7% in assay [11].
For the compound `COC1COC2(CCN(Cc3ccccc3Cl)CC2)C1` (stereo unspecified), the Percent Effect was -5.82% in assay [1]; 1.33% in assay [2]; 7.01% in assay [3]; 5.98% in assay [4]; -0.982% in [5]; 2.29% in [6]. Further, the Percent Effect in [7] is 11.5%; in assay [8], 20.8%; in [9] it was -2.12%; in [10], 5.13%; in assay [11] it was 0.93%.
Regarding `CCS(=O)(=O)N1CCCc2ccc(NC(=O)Cc3ccc(F)cc3)cc21`, the Percent Effect in [1] is 0.369%; in [2], 7.79%; in [3], -1.04%; in [4], -9.41%; in [5], -5.82%; in [6] it was 0.645%. Also, the Percent Effect in assay [7] is 8.53%; in [8], 65.4%; in assay [9], -5.29%; in assay [10] it was -6.41%; in assay [11] it was -13.3%.
For the compound `c1cnn(CC2CN(Cc3ccc(-n4ccnc4)cc3)CCO2)c1` (stereo unspecified), the Percent Effect in [1] is -2.02%; in [2], 17.7%; in [3] it was -6.89%; in [4], 4.49%; in assay [5] it was 3.68%; in [6], 0.76%. Further, the Percent Effect in assay [7] was 6.14%; in assay [8], 0.886%; in assay [9], 9.36%; in assay [10] it was 24.1%; in assay [11] it was -2.59%.
Consider `CCc1nc(CN2CCCN(C(=O)C(C)n3cncn3)CC2)cs1` (stereo unspecified), for which the Percent Effect in assay [1] was -4.01%; in assay [2], 2.6%; in assay [3] it was -3.41%; in assay [4] it was 4.94%; in assay [5], -6.93%; in assay [6] it was 6.05%. The Percent Effect in assay [7] was 4.05%; in assay [8] it was 19.8%; in [9], 4.85%; in [10] it was 2.44%; in assay [11], -3.41%.
Regarding `COc1ccccc1OCC(=O)Nc1ncccc1Cl`, the Percent Effect in assay [1] was -3.19%; in [2], 15.3%; in [3], -6.62%; in assay [4], 22.9%; in assay [5], 2.62%; in assay [6], -2.65%. Moreover, the Percent Effect in assay [7] was 4.39%; in assay [8] it was -9.45%; in assay [9] it was 3.16%; in assay [10], 10.3%; in [11], -3.43%.
For `Cc1cc(C2CCCN(C(=O)c3ccc(C)[nH]c3=O)C2)n[nH]1` (stereo unspecified), the Percent Effect in assay [1] is 1.38%; in [2] it was 0%; in assay [3], -0.306%; in assay [4], 6.13%; in assay [5] it was -1.04%; in assay [6], -0.401%. Also, the Percent Effect in [7] was 1.08%; in [8], -7.96%; in assay [9] it was 3.45%; in assay [10], -1.24%; in [11], 4.03%.
Take `COc1c(C2CCCN2C(=O)Cc2c(C)noc2C)c(C)nn1C` (stereo unspecified): the Percent Effect in [1] was -4.91%; in assay [2] it was 15.2%; in assay [3] it was -0.162%; in assay [4] it was 8.65%; in [5] it was 0.661%; in assay [6], 0.38%. Moreover, the Percent Effect is 0.0819% in assay [7]; -12.4% in [8]; 7.39% in assay [9]; 16.5% in assay [10]; -6.93% in assay [11].
